Measurements as given in PubChem BioAssay (NCATS).
Records with an inconclusive call do not appear. Where a call stands in place of a potency, no number is given. The source made the active and inactive calls. The call rests on the fitted dose curve; in most records, active means well fitted inhibition curve with a large enough effect; inconclusive means small, poorly fitted or top-dose-only effect; inactive means flat fitted curve, though single readings scatter.

assay: P-glycoprotein substrates identified in KB-8-5-11 adenocarcinoma cell line, qHTS therapeutic library screen (AID 1346987); details: KB-8-5-11 (P-gp overexpressing) viability, CellTiter-Glo, 72 h; series mostly up to 44.5 µM; further: nearly all actives have a fitted effect of over 65% in size
Method in brief: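 Human cervical adenocarcinoma KB-8-5-11 cells, selected in colchicine to over-express P-gp and assayed without it, were exposed for 72 h to titrated compounds. An ATP-based luminescent viability signal gave AC50.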

| Structure (SMILES) | Potency | outcome |
| --- | --- | --- |
| Cc1oc2nc3c(c(NC(=O)CN4CCCC4=O)c2c1C)CCCC3 | inactive | – |
| CCCNCCOc1ccc(NC(=O)c2c[nH]c3c2C(=O)CCC3)cc1F | inactive | – |
| C=Cc1ccc(O[C@@H]2O[C@H](CO[C@@H]3O[C@@H](C)[C@H](O)[C@@H](O)[C@H]3O)[C@@H](O)[C@H](O)[C@H]2O)cc1 | inactive | – |
| C=C1CC2C(C)(CCC(=O)O)C(C(C)(C)O)CCC2(C)C2(C(=O)OC)C(=O)C(C)(O)C(=O)C12C (centres undefined) | inactive | – |
| C[C@@H]1O[C@@H](O[C@H]2[C@H](O)[C@@H](O)[C@H](OC(=O)[C@]34CCC(C)(C)C[C@H]3C3=CCC5[C@@]6(C)CC[C@H](O[C@@H]7O[C@H](C(=O)O)[C@@H](O)[C@H](O)[C@H]7O)C(C)(C)C6CC[C@@]5(C)[C@]3(C)CC4)O[C@@H]2CO)[C@H](O)[C@H](O)[C@H]1O (some centres undefined) | – | inactive [at 9.29 µM] |
| C[C@@H](NC(=O)c1cc(C(=O)N[C@@H](Cc2ccccc2)[C@H](O)CNC2CC2)cc(N(C)S(C)(=O)=O)c1)c1ccccc1 | inactive | – |
| COc1ccc(C2COc3cc(O)ccc3C2)c(O)c1OC (centres undefined) | inactive | – |
| C=C1C(=O)O[C@@H]2/C=C(\C)CC/C=C(\C(=O)O[C@@H]3O[C@H](CO)[C@@H](O)[C@H](O)[C@H]3O)CC[C@@H]12 | inactive | – |
| CC1=CC(=O)[C@]2(O[C@@H]3O[C@@H](C)[C@H](O)[C@@H](O)[C@H]3O)C=CO[C@@H](O[C@@H]3O[C@H](CO)[C@@H](O)[C@H](O)[C@H]3O)[C@H]12 | inactive | – |
| CC(=O)[C@@H]1C[C@H](C(C)(C)O[C@@H]2O[C@H](CO)[C@@H](O)[C@H](O)[C@H]2O)CC[C@@]2(CO)OC(=O)C[C@@H]12 | inactive | – |
| COc1cc(C(C)=O)ccc1O[C@@H]1O[C@H](CO[C@@H]2OC[C@@H](O)[C@H](O)[C@H]2O)[C@@H](O)[C@H](O)[C@H]1O | inactive | – |
| CCOC(=O)COc1ccc2c(c1)C[C@@H](NC[C@H](O)c1cccc(Cl)c1)CC2 | inactive | – |
| O=C(OC[C@H]1O[C@H](O[C@H]2CO[C@H](CO)[C@@H](O)[C@@H]2O)[C@H](O)[C@@H](O)[C@H]1O)c1ccccc1 | inactive | – |
| Cc1ccccc1N1CCN(S(=O)(=O)C[C@]23CC[C@H](C[C@@H]2NC(=O)[C@@H](N)CCS(C)(=O)=O)C3(C)C)CC1 | inactive | – |
| C=C(C)C1Cc2c(ccc3c2OCC(c2ccc(O)cc2O)C3)O1 (centres undefined) | inactive | – |
| C=CCC1=C[C@]2(OC)[C@H](C)[C@@H](c3ccc(OC)c(OC)c3)O[C@]2(OC)CC1=O | inactive | – |
| CC(C)=CCC[C@](C)(O[C@@H]1O[C@H](CO[C@@H]2O[C@@H](CO)[C@H](O)[C@H]2O[C@@H]2OC[C@@H](O)[C@H](O)[C@H]2O)[C@@H](O)[C@H](O)[C@H]1O)[C@H]1CC[C@]2(C)[C@@H]1[C@H](O)CC1[C@@]3(C)CC[C@H](O[C@@H]4O[C@H](CO)[C@@H](O)[C@H](O)[C@H]4O[C@@H]4O[C@H](CO)[C@@H](O)[C@H](O)[C@H]4O)C(C)(C)C3CC[C@]12C (some centres undefined) | – | inactive [at 9.29 µM] |
| C=C(COC(=O)CC(C)C)C1Cc2cc(C(C)=O)ccc2O1 (centres undefined) | inactive | – |
| CC1OC(O[C@H]2CC[C@@]3(C)C(CC[C@]4(C)C3CC=C3C5CC(C)(C)CC[C@]5(C(=O)OC5OC(CO)C(OC6OCC(OC7OCC(O)C(O)C7O)C(O)C6O)C(O)C5O)CC[C@]34C)C2(C)C)C(O)C(O)C1OC1OC(CO)C(O)C(OC2OC(CO)C(O)C(O)C2O)C1O (some centres undefined) | – | inactive [at 9.29 µM] |
| O=C(O)Cc1cn([C@@H]2O[C@H](CO)[C@@H](O)[C@H](O)[C@H]2O[C@@H]2O[C@H](CO)[C@@H](O)[C@H](O)[C@H]2O)c2ccccc12 | inactive | – |
| Cc1cccc(NC(=O)CN2CCC(c3ccccn3)CC2)c1 | inactive | – |
| CN(C)CCC[C@]1(c2ccc(F)cc2)OCc2cc(C#N)ccc21 | inactive | – |
| CC1C2=CC(=O)OC2(O)CC2C1C(OC(=O)c1ccccc1)C(OC(=O)c1ccccc1)C1(O)C2(C)CCC(O)C1(C)C(=O)O (centres undefined) | inactive | – |
| Cc1ccccc1-c1cc(N2CCN(C)CC2)ncc1N(C)C(=O)C(C)(C)c1cc(C(F)(F)F)cc(C(F)(F)F)c1 | inactive | – |
| C=C(C)C1CCC2(C(=O)OC3OC(COC4OC(CO)C(O)C(O)C4O)C(OC4OC(C)C(O)C(O)C4O)C(O)C3O)CCC3(C(=O)O)C(CCC4C5(C)CCC(=O)C(C)(C)C5CCC43C)C12 (centres undefined) | – | inactive [at 9.29 µM] |
| CCC[C@H](N[C@@H](C)C(=O)N1[C@H](C(=O)O)C[C@@H]2CCCC[C@@H]21)C(=O)O | inactive | – |
| CNc1nc(Cc2ccccc2)nc2c1CCNC[C@@H]2C | inactive | – |
| O=C(OC[C@H]1O[C@@H](Oc2ccccc2CO)[C@H](O)[C@@H](O)[C@@H]1O)c1ccccc1 | inactive | – |
| C=C1C(=O)OC2CC(COC(=O)C(C)C)=C(C(C)CCCOC(C)=O)[C@@H](OC(C)=O)C12 (some centres undefined) | inactive | – |
